Experimental data published in PubChem BioAssay (EPA / NIEHS).
Records with an inconclusive call do not appear. The source made the active and inactive calls. Rule for the calls, unless noted: active = hit-call score of the fitted dose curve at least 0.9, where 1 is the maximum; inactive = score below 0.9.

Assays:
[1] = read-out: Monocyte Chemoattractant Protein-1 (MCP1), CCL2 (gene 6347); assay: BSK_LPS_MCP1: BioMAP Diversity Plus: LPS Assay for Monocyte Chemoattractant Protein-1 (MCP1) Biomarker Activity (AID 2283081); conditions: primary human HUVEC with PBMC; actives raise or lower the signal;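 for AC50: secreted MCP-1 protein quantified by ELISA in culture supernatant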
Outline: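 Human endothelial–PBMC co-cultures were dosed with chemical, then LPS-driven MCP-1 levels were quantified by ELISA at 24 h. Activity in either direction was fitted versus DMSO negative control.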

[2] = BSK_LPS_PGE2: BioMAP Diversity Plus: LPS Assay for Prostaglandin E2 (PGE2) Biomarker Activity (AID 2283082); conditions: primary human HUVEC with PBMC; actives raise or lower the signal;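 for AC50: secreted prostaglandin E2 measured by ELISA in LPS-stimulated co-culture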
Outline: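 LPS-activated HUVEC/PBMC co-culture; cmpd dosed, 24 h; PGE2 by ELISA; bidirectional fit vs DMSO; SRB (0.1%, TCA-fixed, 560 nm) in parallel plates for overt cytotox.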

[3] = read-out: Macrophage colony-stimulating factor (MCSF), CSF1 (gene 1435); assay: BSK_LPS_MCSF: BioMAP Diversity Plus: LPS Assay for Macrophage colony-stimulating factor (MCSF) Biomarker Activity (AID 2283083); conditions: primary human HUVEC with PBMC; actives raise or lower the signal
Outline: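 ELISA readout of M-CSF after 24 h compound exposure in a human endothelial/PBMC co-culture. Activity, in either direction, is fitted relative to DMSO vehicle.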

[4] = read-out: Tissue Factor, F3 (gene 2152); assay: BSK_LPS_TissueFactor: BioMAP Diversity Plus: LPS Assay for Tissue Factor Biomarker Activity (AID 2283084); conditions: primary human HUVEC with PBMC; actives raise or lower the signal
Outline: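 ELISA signal for cell-surface Tissue Factor (CD142) was read 24 h after compound dosing of an LPS-stimulated human endothelial–PBMC primary co-culture. Gain or loss of signal was scored relative to DMSO.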

[5] = read-out: Tumor necrosis factor (Homo sapiens) (UniProt P01375); assay: BSK_LPS_TNFa: BioMAP Diversity Plus: LPS Assay for Tumour Necrosis Factor alpha (TNFa) Biomarker Activity (AID 2283085); conditions: primary human HUVEC with PBMC; actives raise or lower the signal
Outline: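 Read-out is ELISA of TNFa in primary human endothelial cell–PBMC co-cultures at 24 h after compound. Activity in either direction was fitted against DMSO.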

[6] = read-out: Vascular cell adhesion molecule 1 (VCAM1), VCAM1 (gene 7412); assay: BSK_LPS_VCAM1: BioMAP Diversity Plus: LPS Assay for Vascular cell adhesion molecule 1 (VCAM1) Biomarker Activity (AID 2283086); conditions: primary human HUVEC with PBMC; actives raise or lower the signal
Outline: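 HUVEC + PBMC co-culture, LPS system; compound 24 h; VCAM-1 by ELISA; bidirectional fit vs DMSO control; parallel SRB (0.1%, TCA-fixed, 560 nm) for cytotoxicity.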

CD38, CD38 (gene 952) = assay: BSK_SAg_CD38: BioMAP Diversity Plus: SAg Assay for CD38 Biomarker Activity (AID 2283087); conditions: primary human HUVEC with PBMC; actives raise or lower the signal
Outline: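 Human HUVEC plus PBMC co-culture stimulated with superantigen; CD38 measured by ELISA 24 h after chemical dosing. Fluorescence read-out, bidirectional fit against DMSO; cytotoxicity tracked in parallel by SRB and Alamar Blue.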

CD40, CD40 (gene 958) = assay: BSK_SAg_CD40: BioMAP Diversity Plus: SAg Assay for CD40 Biomarker Activity (AID 2283088); conditions: primary human HUVEC with PBMC; actives raise or lower the signal
Outline: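 Compounds were dosed onto a human primary endothelial–PBMC co-culture, and after 24 h CD40 was quantified by ELISA using a fluorescence signal. Activity in either direction was fitted relative to DMSO.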

[7] = read-out: Monocyte Chemoattractant Protein-1 (MCP1), CCL2 (gene 6347); assay: BSK_SAg_MCP1: BioMAP Diversity Plus: SAg Assay for Monocyte Chemoattractant Protein-1 (MCP1) Biomarker Activity (AID 2283090); conditions: primary human HUVEC with PBMC; actives raise or lower the signal
Outline: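 MCP-1 levels in the endothelial–PBMC SAg co-culture were quantified by ELISA at 24 h post-dosing; both increases and decreases versus DMSO scored. Cytotoxicity monitored by SRB total protein in parallel cultures.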

[8] = read-out: E-selectin (Homo sapiens) (UniProt P16581); assay: BSK_SAg_Eselectin: BioMAP Diversity Plus: SAg Assay for Eselectin Biomarker Activity (AID 2283091); conditions: primary human HUVEC with PBMC; actives raise or lower the signal
Outline: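 Co-culture: HUVEC + PBMC. Dose compound; 24 h. ELISA for E-selectin. Bidirectional fit vs DMSO.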

[9] = read-out: Monokine induced gamma interferon (MIG), CXCL9 (gene 4283); assay: BSK_SAg_MIG: BioMAP Diversity Plus: SAg Assay for Monokine induced gamma interferon (MIG) Biomarker Activity (AID 2283092); conditions: primary human HUVEC with PBMC; actives raise or lower the signal
Outline: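 HUVEC plus human PBMC co-culture, chemicals dosed and MIG (CXCL9) quantified by ELISA at 24 h. Bidirectional curve fitting against DMSO as negative control and baseline, so both gain and loss of signal count as activity.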

[10] = BSK_SAg_PBMCCytotoxicity: PBMC Cytotoxicity Assessment in the BioMAP Diversity Plus: SAg Assay (AID 2283093); conditions: primary human HUVEC with PBMC;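 note: PBMC viability measured as Alamar Blue reduction fluorescence at 546/580 nm; fitted both ways against DMSO so a hit may be loss or gain of signal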;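 for AC50: PBMC superantigen activated with SEB plus TSST-1 one hour after compound addition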
Outline: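 Compound added to 75,000 PBMC/well for 1 h; SEB and TSST-1 then added at 20 ng/mL final each; 90 h incubation; Alamar Blue 6 h; read 546/580 nm ex/em. Activity fitted bidirectionally relative to DMSO baseline.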

[11] = read-out: Interleukin-8 (IL8), CXCL8 (gene 3576); assay: BSK_SAg_IL8: BioMAP Diversity Plus: SAg Assay for Interleukin-8 (IL8) Biomarker Activity (AID 2283094); conditions: primary human HUVEC with PBMC; actives raise or lower the signal
Outline: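 ELISA read-out of IL-8 in a primary human vascular co-culture (umbilical vein endothelium plus PBMC), taken 24 h after compound addition. Values derive from bidirectional fits against DMSO negative controls.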

[12] = BSK_SAg_Proliferation: Cell Proliferation Assessment in the BioMAP Diversity Plus: SAg Assay (AID 2283095); conditions: primary human HUVEC with PBMC;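 note: relative cell number as total protein by SRB absorbance in sub-confluent culture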
Outline: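 Cells (endothelium plus PBMC, human primary) were dosed with chemical, cultured 96 h, fixed in 10% TCA and stained with 0.1% SRB. Absorbance at 560 nm gave relative protein, fitted bidirectionally relative to DMSO.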

[13] = BSK_SAg_SRB: Viability Assessment in the BioMAP Diversity Plus: SAg Assay (AID 2283096); conditions: primary human HUVEC with PBMC;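 note: cells read one day after compound addition; hits may be either gain or loss of signal compared with DMSO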
Outline: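 Total protein by sulforhodamine B staining, 24 h after dosing, in HUVEC–PBMC co-culture; DMSO-referenced bidirectional fitting.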

[14] = target: human CYP2C8, CYP2C8 (gene 1558) (UniProt P10632); assay: NVS_ADME_hCYP2C8: NovaScreen (NVS) CYP450-related Enzyme Activity (ADME) Assay for human CYP2C8 (AID 2283104)
Outline: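 Recombinant human CYP2C8 with fluorogenic substrate, 0.5 h, fluorescence intensity; signal loss fitted versus acetonitrile. Screened in duplicate at 10 uM, then actives run in concentration-response up to 20 uM.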

[15] = target: human CYP2A6, CYP2A6 (gene 1548) (UniProt P11509); assay: NVS_ADME_hCYP2A6: NovaScreen (NVS) CYP450-related Enzyme Activity (ADME) Assay for human CYP2A6 (AID 2283099; active = hit-call score of the fitted dose curve at least 0.9, where 1 is the maximum)
Outline: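 Fluorescent substrate turnover by recombinant CYP2A6 (insect cell source), 0.5 h read. Screen: 10 uM, duplicate; threshold hits (e.g. 30% inhibition) → singleton concentration-response, top 20 uM. Positive and negative controls on every plate.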

[16] = target: human CYP1A2, CYP1A2 (gene 1544) (UniProt P05177); assay: NVS_ADME_hCYP1A2: NovaScreen (NVS) CYP450-related Enzyme Activity (ADME) Assay for human CYP1A2 (AID 2283102; active = hit-call score of the fitted dose curve at least 0.9, where 1 is the maximum)
Outline: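 rec. hCYP1A2 (insect cells), cell-free; fluorogenic substrate; 0.5 h; FI read. Baseline = acetonitrile; signal loss = inhibition. 10 uM duplicate primary → conc. series for actives.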

Chain of E-selectin (Homo sapiens) (P16581 whole entry, looked up): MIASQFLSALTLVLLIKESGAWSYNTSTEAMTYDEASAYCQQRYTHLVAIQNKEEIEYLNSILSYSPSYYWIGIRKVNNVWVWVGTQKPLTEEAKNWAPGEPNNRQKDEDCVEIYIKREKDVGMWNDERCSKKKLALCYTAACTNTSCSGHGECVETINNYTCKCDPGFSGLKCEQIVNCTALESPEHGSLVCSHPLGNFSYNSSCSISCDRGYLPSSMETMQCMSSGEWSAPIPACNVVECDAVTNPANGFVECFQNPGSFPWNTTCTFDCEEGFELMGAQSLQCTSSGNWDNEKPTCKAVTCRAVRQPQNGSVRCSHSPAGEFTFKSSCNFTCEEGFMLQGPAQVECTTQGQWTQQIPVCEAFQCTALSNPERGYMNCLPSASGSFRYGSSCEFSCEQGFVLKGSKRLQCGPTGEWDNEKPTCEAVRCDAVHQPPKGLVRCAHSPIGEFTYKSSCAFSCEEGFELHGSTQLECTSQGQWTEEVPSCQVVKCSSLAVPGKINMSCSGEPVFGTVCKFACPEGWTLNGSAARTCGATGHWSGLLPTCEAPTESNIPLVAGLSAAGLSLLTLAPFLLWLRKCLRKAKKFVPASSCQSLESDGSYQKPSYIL
Chain of Tumor necrosis factor (Homo sapiens) (P01375 whole entry, looked up): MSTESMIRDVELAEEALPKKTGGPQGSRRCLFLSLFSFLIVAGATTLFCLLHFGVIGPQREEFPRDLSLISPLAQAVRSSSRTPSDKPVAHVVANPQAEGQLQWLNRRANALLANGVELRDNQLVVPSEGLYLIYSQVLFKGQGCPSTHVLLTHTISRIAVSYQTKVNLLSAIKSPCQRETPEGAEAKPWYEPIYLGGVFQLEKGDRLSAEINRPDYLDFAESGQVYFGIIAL
Chain of human CYP1A2, CYP1A2 (gene 1544) (P05177 whole entry, looked up): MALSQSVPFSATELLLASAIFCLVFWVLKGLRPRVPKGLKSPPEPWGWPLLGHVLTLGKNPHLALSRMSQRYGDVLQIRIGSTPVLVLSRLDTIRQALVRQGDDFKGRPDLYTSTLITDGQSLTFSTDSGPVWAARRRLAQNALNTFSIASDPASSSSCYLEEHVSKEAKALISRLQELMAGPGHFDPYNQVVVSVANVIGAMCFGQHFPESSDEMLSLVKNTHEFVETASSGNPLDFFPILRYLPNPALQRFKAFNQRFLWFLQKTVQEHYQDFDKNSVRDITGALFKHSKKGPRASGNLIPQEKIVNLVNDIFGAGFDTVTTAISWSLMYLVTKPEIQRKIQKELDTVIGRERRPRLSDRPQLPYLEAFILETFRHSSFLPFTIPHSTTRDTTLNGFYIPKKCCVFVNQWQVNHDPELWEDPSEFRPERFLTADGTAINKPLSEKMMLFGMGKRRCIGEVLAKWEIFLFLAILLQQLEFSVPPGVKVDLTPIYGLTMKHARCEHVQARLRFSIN
Chain of human CYP2C8, CYP2C8 (gene 1558) (P10632 whole entry, looked up): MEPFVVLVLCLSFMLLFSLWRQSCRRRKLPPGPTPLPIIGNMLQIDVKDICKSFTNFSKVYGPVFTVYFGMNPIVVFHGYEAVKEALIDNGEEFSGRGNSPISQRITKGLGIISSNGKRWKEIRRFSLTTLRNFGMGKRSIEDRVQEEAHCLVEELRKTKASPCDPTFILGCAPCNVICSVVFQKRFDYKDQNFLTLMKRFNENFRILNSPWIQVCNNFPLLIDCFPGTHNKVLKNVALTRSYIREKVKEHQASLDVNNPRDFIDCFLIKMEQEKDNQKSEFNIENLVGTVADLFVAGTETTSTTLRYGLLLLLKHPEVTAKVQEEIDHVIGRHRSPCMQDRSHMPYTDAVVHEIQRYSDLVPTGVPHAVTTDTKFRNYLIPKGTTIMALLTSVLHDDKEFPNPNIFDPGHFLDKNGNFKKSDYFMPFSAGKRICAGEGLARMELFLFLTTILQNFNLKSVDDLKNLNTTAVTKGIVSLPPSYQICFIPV
Chain of human CYP2A6, CYP2A6 (gene 1548) (P11509 whole entry, looked up): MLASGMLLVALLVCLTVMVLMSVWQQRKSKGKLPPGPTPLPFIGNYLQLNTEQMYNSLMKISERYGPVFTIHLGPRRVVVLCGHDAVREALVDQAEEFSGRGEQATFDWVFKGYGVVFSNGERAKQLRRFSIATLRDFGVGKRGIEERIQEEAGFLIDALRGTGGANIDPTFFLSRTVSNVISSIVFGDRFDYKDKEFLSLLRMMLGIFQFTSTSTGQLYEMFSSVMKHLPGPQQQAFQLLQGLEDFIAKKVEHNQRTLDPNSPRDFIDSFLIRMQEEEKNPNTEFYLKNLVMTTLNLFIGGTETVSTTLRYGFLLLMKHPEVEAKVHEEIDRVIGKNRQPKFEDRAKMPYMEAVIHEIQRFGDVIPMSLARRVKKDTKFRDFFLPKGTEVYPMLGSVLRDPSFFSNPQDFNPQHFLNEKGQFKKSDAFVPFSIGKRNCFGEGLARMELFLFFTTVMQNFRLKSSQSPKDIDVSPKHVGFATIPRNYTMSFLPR

SMILES: CCc1nn(C)c(C(=O)NCc2ccc(C(C)(C)C)cc2)c1Cl
- AC50 [1]: 29.4 µM (active)
- AC50 [2]: 3.97 µM (active)
- AC50 [3]: 13.4 µM (active)
- AC50 [4]: 20 µM (active)
- AC50 [5]: 20.8 µM (active)
- AC50 [6]: 19.4 µM (active)
- AC50 (CD38, CD38 (gene 952)): 15.8 µM (active)
- AC50 (CD40, CD40 (gene 958)): 7.68 µM (active)
- AC50 [7]: 20 µM (active)
- AC50 [8]: 3.97 µM (active)
- AC50 [9]: 34.7 µM (active)
- AC50 [10]: 34.8 µM (active)
- AC50 [11]: 5.02 µM (active)
- AC50 [12]: 20 µM (active)
- AC50 [13]: 29.4 µM (active)
- outcome [14]: inactive

SMILES: CN(C)C(=S)SSC(=S)N(C)C
- AC50 [1]: 27.1 µM (active)
- AC50 [2]: 4.51 µM (active)
- AC50 [3]: 14.8 µM (active)
- AC50 [4]: 14.5 µM (active)
- AC50 [5]: 13.8 µM (active)
- AC50 [6]: 24.6 µM (active)
- AC50 (CD38, CD38 (gene 952)): 26.8 µM (active)
- AC50 (CD40, CD40 (gene 958)): 28 µM (active)
- AC50 [7]: 28.7 µM (active)
- AC50 [8]: 24.8 µM (active)
- AC50 [9]: 36.6 µM (active)
- AC50 [10]: 3.87 µM (active)
- AC50 [11]: 18.6 µM (active)
- AC50 [13]: 35.3 µM (active)
- outcome [15]: inactive

SMILES: COP(=S)(OC)Oc1nc(Cl)c(Cl)cc1Cl
- AC50 [1]: 30.4 µM (active)
- AC50 [2]: 26.7 µM (active)
- outcome [3]: inactive
- AC50 [4]: 25.3 µM (active)
- AC50 [5]: 27.8 µM (active)
- AC50 [6]: 26.4 µM (active)
- outcome (CD38, CD38 (gene 952)): inactive
- outcome (CD40, CD40 (gene 958)): inactive
- outcome [7]: inactive
- AC50 [8]: 32 µM (active)
- outcome [9]: inactive
- outcome [10]: inactive
- outcome [11]: inactive
- AC50 [12]: 20 µM (active)
- outcome [13]: inactive
- outcome [16]: inactive

SMILES: CC(C)(C)c1ccc(CSc2cnn(C(C)(C)C)c(=O)c2Cl)cc1
- AC50 [1]: 5.45 µM (active)
- outcome [2]: inactive
- AC50 [3]: 9.19 µM (active)
- outcome [4]: inactive
- outcome [5]: inactive
- AC50 [6]: 15.8 µM (active)
- AC50 (CD38, CD38 (gene 952)): 2.4 µM (active)
- AC50 (CD40, CD40 (gene 958)): 4.43 µM (active)
- AC50 [7]: 1.11 µM (active)
- AC50 [8]: 0.148 µM (active)
- outcome [9]: inactive
- AC50 [10]: 0.0975 µM (active)
- AC50 [11]: 0.453 µM (active)
- AC50 [12]: 6.61 µM (active)
- AC50 [13]: 13.6 µM (active)

SMILES: CNC(=O)ON=CC(C)(C)SC
- outcome [1]: inactive
- AC50 [2]: 2.13 µM (active)
- outcome [3]: inactive
- outcome [4]: inactive
- outcome [5]: inactive
- outcome [6]: inactive
- outcome (CD38, CD38 (gene 952)): inactive
- outcome (CD40, CD40 (gene 958)): inactive
- outcome [7]: inactive
- outcome [8]: inactive
- outcome [9]: inactive
- outcome [10]: inactive
- outcome [11]: inactive
- outcome [12]: inactive
- outcome [13]: inactive

SMILES: CCON=C(CC)C1=C(O)CC(c2c(C)cc(C)cc2C)CC1=O (configuration not stated)
- outcome [1]: inactive
- AC50 [2]: 20 µM (active)
- outcome [3]: inactive
- outcome [4]: inactive
- outcome [5]: inactive
- outcome [6]: inactive
- outcome (CD38, CD38 (gene 952)): inactive
- outcome (CD40, CD40 (gene 958)): inactive
- outcome [7]: inactive
- outcome [8]: inactive
- outcome [9]: inactive
- outcome [10]: inactive
- outcome [11]: inactive
- outcome [12]: inactive
- outcome [13]: inactive
